Hits are enriched below; roughly 2.3% of the tested compounds scored in any of these assays.
Coupling enz: counter-screen for Giardia aldolase inhibitors: coupling enzyme system; 0.67% of 290,000 active; activity change, negative = inhibition, % at 58.2 µM, hits read low; coupling enzyme system counterscreen, AmpLite Red fluorescence; in the data active = activity change below about -30%
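Compounds tested against the coupling enzymes alone at 57.5 uM final; readout was AmpLite Red fluorescence (525/598 nm) after 20 min at RT.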
Tau fluor cs: counter-screen for tau fibril formation inhibitors | tau K18 P301L Alexa594 fluorescence, heparin fibrillization | 0.93% of 280,000 active | Potency, µM (titrated, usually from 57.7 µM), for inactives: top-dose activity change, negative = decrease | AID 1463; note: potency is the fitted concentration of half-maximal effect; nearly all actives have a fitted effect of over 55% in size
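Human K18 P301L tau (15 uM unlabeled plus 0.24 uM Alexa 594-labeled, final) in 100 mM sodium acetate pH 7 was mixed with compound and 20 uM heparin and incubated 6 hr at 37 C.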
USP1 inh: USP1/UAF1 (human) deubiquitinase inhibition; AID 743255; Potency, µM (top dose mostly 57.1 µM), for the others: at the top dose activity change, negative = inhibition, usual class: inhibitors; recombinant USP1/UAF1, Ub-Rhodamine cleavage fluorescence; O94782; 0.23% of 390,000 active; note: potency is the fitted concentration of half-maximal effect; nearly all actives have a fitted effect of over 60% in size
Target sequence (O94782 whole entry, looked up): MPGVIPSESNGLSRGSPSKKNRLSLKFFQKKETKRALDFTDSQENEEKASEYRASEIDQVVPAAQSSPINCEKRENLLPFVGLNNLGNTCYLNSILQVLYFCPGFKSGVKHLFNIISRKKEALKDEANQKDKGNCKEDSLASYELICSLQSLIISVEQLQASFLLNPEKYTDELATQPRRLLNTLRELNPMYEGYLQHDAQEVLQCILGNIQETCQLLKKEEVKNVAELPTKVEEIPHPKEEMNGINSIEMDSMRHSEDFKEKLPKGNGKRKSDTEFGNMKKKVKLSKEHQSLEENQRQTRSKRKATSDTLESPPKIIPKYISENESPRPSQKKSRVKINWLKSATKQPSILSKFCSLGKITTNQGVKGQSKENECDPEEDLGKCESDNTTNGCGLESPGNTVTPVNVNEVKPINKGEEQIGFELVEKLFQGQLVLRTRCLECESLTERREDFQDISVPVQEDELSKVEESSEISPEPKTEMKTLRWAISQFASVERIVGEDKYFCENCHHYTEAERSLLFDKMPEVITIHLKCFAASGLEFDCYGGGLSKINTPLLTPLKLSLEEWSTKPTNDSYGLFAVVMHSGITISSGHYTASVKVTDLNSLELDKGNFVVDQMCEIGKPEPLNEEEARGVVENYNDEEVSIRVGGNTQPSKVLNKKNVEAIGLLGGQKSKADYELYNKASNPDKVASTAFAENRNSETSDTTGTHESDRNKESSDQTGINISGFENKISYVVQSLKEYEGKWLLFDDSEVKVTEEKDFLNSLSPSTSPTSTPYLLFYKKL
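High-throughput fluorogenic screen: 1nM USP1/UAF1 complex, Ub-Rho substrate 150nM final, 50mM HEPES pH 7.8 with 0.5mM EDTA, 0.1 mg/ml BSA, 1mM TCEP and 0.01% Tween-20.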
Tau fibril FP: blocks human tau fibril formation measured by polarization. P10636. K18 P301L tau heparin fibrillization, Alexa594 FP, 6 h. Potency, µM (highest dose often 57.7 µM), for the others: at the highest dose activity, negative = inhibition, actives largely listed as inhibitors. 0.39% of 280,000 active; note: potency is the fitted concentration of half-maximal effect; nearly all actives have a fitted effect of over 55% in size
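Recombinant K18 P301L […], labeled with Alexa 594 at 0.24 uM over 15 uM unlabeled; heparin inducer 20 uM final; 37 C, 6 hr; FP endpoint.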
Tau fibril ThT: blocks human tau fibril formation measured by thioflavin T | Potency, µM (doses to about 57.4 µM), without a hit: at the top dose activity, negative = inhibition, most hits filed as inhibitors | P10636 | recombinant tau K18 P301L (four-repeat tau fragment), heparin-induced fibrillization, ThT fluorescence | AID 1460 | 2.1% of 270,000 active; note: potency is the fitted concentration of half-maximal effect; nearly all actives have a fitted effect of over 55% in size
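Heparin-induced fibrillization of the P301L-mutant K18 repeat-domain fragment of human tau was followed by ThT binding in quantitative high-throughput format.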
The depositor's hits bear a star; ? = inconclusive; · = not tested or not shown; [ ] = remark or other dose. Unless noted, calls come from the whole dose curve; as a rule, active = well fitted curve in the direction sought with a large enough effect; inconclusive = small, poorly fitted or top-dose-only effect, or another doubt; inactive = no such curve, though single readings can be large; an effect the other way counts as inactive or inconclusive. % is set by controls: 0 for no effect and ±100 for the full control effect.

SMILES	Coupling enz	Tau fluor cs	USP1 inh	Tau fibril FP	Tau fibril ThT
O=C(OCn1ncc(Cl)c(Cl)c1=O)c1ccc(F)cc1	0	-20%	·	?	?
CC(=O)Nc1ccc(NS(=O)(=O)c2ccc3[nH]c4c(c3c2)CCCCC4)cc1	·	16µM*[quencher]	-20%	-6%	?
CCOc1ccc(NC(=O)c2c(NCc3cccnc3)sc3c2CCC(C)C3)cc1 (centres undefined)	·	?	?	-11%	16µM*
CCCCCC1=C2CNC(Cc3ccccc3)(C(=O)OC)C=C2C(C)C1=O (centres undefined)	-6	-13%	·	-9%	-13%
O=C(Nc1ccc(Cl)cn1)c1ccc(-c2cc(Cl)ccc2Cl)o1	3	?	-12%	?	7.9µM*
CSC1=C(C#N)C(c2ccccc2Cl)C2=C(N1)c1ccccc1C2=O (centres undefined)	-3	?	-23%	?	28µM*
COc1ccc(-c2ccc(C(c3c(C)[nH][nH]c3=O)c3c(C)[nH][nH]c3=O)o2)c([N+](=O)[O-])c1	-49*	-19%	?	?	7.9µM*
O=C(NC1CC1)c1sc2cc([N+](=O)[O-])ccc2c1Cl	-2	-15%	-18%	5%	?
Cc1cc(C)cc(Oc2cc(NC(=O)c3cn(C)nc3C)cc([N+](=O)[O-])c2)c1	0	2.5µM*[quencher]	2%	?	5%
Cc1cc(Cl)ccc1N(CC(=O)N(C)Cc1ccccc1)S(C)(=O)=O	·	·	-25%	·	·
N#C/C(=C/c1ccc(N2CCCCCC2)o1)c1ccc(Cl)cc1	-20	?	?	?	25µM*
Cc1ccc(N2NC(=O)/C(=C/c3ccc(-c4ccc(Cl)c(C(=O)O)c4)o3)C2=O)cc1	0	?	-14%	-1%	?
O=C(CC(=O)N/N=C\c1c(Cl)cccc1Cl)NCc1ccccc1	-4	-10%	1%	-6%	-9%
Cc1nc(-n2nc(C)c(Cc3ccccc3Cl)c2C)sc1C(=O)Nc1ccccc1F	·	9%	?	5%	3%
CC1(C)Cc2ccccc2C2=NNC(=O)C2=N1	-57*	-12%	?	?	16µM*
COc1cccc(CNC(=O)CN(C)S(=O)(=O)c2ccc3[nH]c4c(c3c2)CCCC4)c1	·	?	-20%	?	-4%
O=C1NCC(=O)N2CCC[C@@H]12	·	·	-14%	·	·
COc1ccc(CNC(=O)c2ccc(-c3nc(CSc4ccccc4)c(C)o3)cc2)cc1	·	-1%	-15%	-13%	-1%
COc1ccc(NC(=O)c2c(NCc3ccc(C)o3)sc3c2CCC(C)C3)cc1 (centres undefined)	·	?	?	?	25µM*
Cc1ccc(C(=O)[C@@H]2[C@H]3C4COC(O4)C(=O)[C@@H]3[C@H]3C=Cc4ccccc4N32)cc1 (some centres undefined)	-19	?	·	?	22µM*
C/C(=N\Nc1nnc(C)c(=O)[nH]1)C(=O)O	-51*	-6%	-10%	?	-7%
CSc1cccc(Nc2cc(C(=O)NCCc3ccc(Cl)cc3)c3ccccc3n2)c1	·	3.5µM*[quencher]	-21%	?	-11%
O=C(Nc1ccc(OCC(=O)N2CCOCC2)cc1)c1cccc(Cl)c1	2	·	-20%	·	·
C=CCn1c(O)c(CN2CCCCC2)c(C)c(C#N)c1=O	-33*	-25%	?	?	25µM*
c1ccc2c(C3OCC4(CCCC4)CO3)cccc2c1	·	·	-6%	·	·
SMILES	Coupling enz	Tau fluor cs	USP1 inh	Tau fibril FP	Tau fibril ThT
Cc1ccc(/C=c2\sc3nc(-c4ccco4)nn3c2=O)o1	1	-29%	-11%	?	18µM*
COc1cc(C(=O)OCc2cc(=O)n3nc(C4CCCCC4)sc3n2)cc(OC)c1OC	·	7%	-2%	2%	-13%
O=C(CC(=O)N/N=C/c1ccccc1)NCc1ccccc1	-40*	-5%	-30%	-2%	-6%
Cc1cccc(Cn2c(=O)n(-c3cc(C)cc(C)c3)c(=O)c3oc4ccccc4c32)c1	·	0%	-22%	-3%	0%
O=C(Nc1cccc(Cl)c1)Nc1nnc(CC2=CCCCC2)s1	3	?	-5%	11µM*	11%
CN1CCC/C1=C/C=C1\SC(=S)NC1=O	-8	-21%	25µM*	-15%	?
CN(C)CCNc1nc2sc3c(c2c(=O)n1CCc1ccccc1)CCCCC3	1	13µM*[quencher]	-21%	?	?
O=C(NCc1nc2cccnc2n1Cc1ccc(F)cc1)c1ccccc1C(F)(F)F	·	-4%	-1%	-6%	6%
CSc1nc2ccc(Cl)cc2[nH]1	1	-3%	-4%	-7%	-3%
CN1/C(=C\C(=S)Nc2ccccc2)C(C)(C)c2ccccc21	-7	?	-13%	?	?
O=[N+]([O-])c1ccc(Nc2nc(N/N=C/c3cccc(F)c3)nc(N3CCCC3)n2)cc1	2	?	-11%	-13%	?
COc1ccc(NCc2cc3cc4c(cc3n(CC(=O)Nc3ccc(C)cc3)c2=O)OCO4)cc1	·	22µM*[quencher]	?	?	-22%
Cc1ccc(C)c(S(=O)(=O)Nc2ccc3[nH]c(=O)[nH]c3c2)c1	-2	·	-21%	·	·
Cc1oc(-c2ccc(C(=O)NCCC(C)C)cc2)nc1CS(=O)(=O)c1ccccc1	·	-4%	-10%	2%	9%
CCOC(=O)/C(N=Nc1c(C)n(C)n(-c2ccccc2)c1=O)=C(\C)O	4	-8%	-21%	-3%	-10%
COCCNc1nc2c(c(=O)n(C)c(=O)n2C)n1Cc1c(F)cccc1Cl	·	-9%	-21%	-8%	-9%
O=C1NC(=S)S/C1=C\c1coc2ccccc2c1=O	6	-4%	?	-8%	7.9µM*
COCCn1ccc2c(OCC(=O)Nc3cccc(OC)c3)cccc2c1=O	·	-2%	-14%	-11%	-9%
CCOC(=O)C1CCCN(C(=O)Cn2cnc3c2c(=O)n(C)c(=O)n3C)C1 (centres undefined)	2	5%	-16%	4%	-7%
CCOC(=O)c1noc2ncn(CC(=O)Nc3ccc(F)cc3Cl)c(=O)c12	·	-3%	-26%	-10%	5%
CN(C)S(=O)(=O)c1ccc(C(=O)NCCSc2c(-c3ccc(Cl)cc3)[nH]c3ccccc23)cc1	·	14µM*[quencher]	?	-15%	-12%
CCN1C(=O)C(CC(=O)Nc2ccc(F)cc2)N(CCCN2CCN(c3ccc(F)cc3)CC2)C1=S (centres undefined)	-1	13µM*[quencher]	-12%	?	?
Cc1ccc(OCCN2C(=O)C(=O)c3cccc(C)c32)cc1	0	3%	-10%	3%	-11%
O=C(COc1ccccc1)N/N=C/c1ccc([N+](=O)[O-])o1	-1	-17%	-26%	-3%	?
CC(C)(C)NC(=S)N/N=C\c1ccc(-c2ccc([N+](=O)[O-])cc2)o1	-4	?	-26%	12%	7.1µM*
O=C(NC1CCCC1)c1c[nH]c2ccc(S(=O)(=O)Nc3cccc(C(F)(F)F)c3)cc2c1=O	·	?	-13%	10µM*	11%
